In PubChem BioAssay (NCATS):
Results filed as inconclusive are left out. Activity calls are given as the source filed them. Unless noted, calls follow the shape of the dose curve; as a rule, active = well fitted curve in the direction sought with a large enough effect; inconclusive = small, poorly fitted or top-dose-only effect, or another doubt; inactive = no such curve, though single readings can be large; an effect the other way counts as inactive or inconclusive.

Experiments:
[1] = biological target: Cytochrome P450 1A2 (Homo sapiens) (UniProt P05177); assay: qHTS for inhibitors of CYPIA2 against the NCATS DSHEA and TCM libraries (AID 1919976); settings: recombinant CYP1A2 enzyme activity, luminescence; also: potency is read from the fitted curve at half-maximal effect
In short: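 Human CYP1A2 with pro-luciferin substrate (typically 100 mM KPO4), 15 min preincubation with compound, then 1x NADPH regeneration for 30-45 min at room temperature in the dark. Luciferin quantified by luciferase luminescence; furafylline intraplate control.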

[2] = Dual reporter qHTS for agonist of Pregnane X Receptor (hPXR) against the NCATS DSHEA and TCM libraries: Fluorescence readout (AID 1920058); settings: PXR dual reporter cells; series mostly up to 40 µM
In short: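 hPXR-Luc HepG2 cells, 2000/well in charcoal-stripped serum, attached 5 h, dosed for ~24 h at 37 °C. Fluorescence read is CellTiter-Fluor viability (Ex/Em 405/540 nm); rifampicin positive, tetraoctyl ammonium bromide (92 µM) cytotoxicity controls.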

[3] = biological target: Nuclear receptor subfamily 1 group I member 2 (Homo sapiens) (UniProt O75469); assay: Dual reporter qHTS for antagonist of Pregnane X Receptor (hPXR) against the NCATS DSHEA and TCM libraries: Luminescence Readout (AID 1920060); settings: hPXR dual reporter cells, luciferase luminescence, antagonist mode; series mostly up to 40 µM;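 also: HepG2 cells carrying hPXR luciferase reporter stimulated with rifampicin at 2 µM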
In short: (§1)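 HepG2 hPXR-Luc, 2000 cells/well, charcoal-stripped FBS medium; 5 h attach; RIF 2 uM final; 24 h 37C/5% CO2; CellTiter-Fluor 1 h, fluor 405/540; ONE-Glo 30 min RT, lum.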

[4] = Dual reporter qHTS for antagonist of Pregnane X Receptor (hPXR) against the NCATS DSHEA and TCM libraries: Fluorescence Readout (AID 1920061); settings: PXR dual reporter cells, antagonist mode; series mostly up to 40 µM
In short: as §1

[5] = S16 Schwann cell viability assay (CellTiter-Glo assay) (AID 624031); settings: S16 rat Schwann cells viability, 24 h; series mostly up to 57.5 µM;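 also: cellular ATP luminescence as a viability measure; nearly all actives have a fitted effect of over 70% in size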
In short: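 Untransfected S16 rat Schwann cells; compound 24 h, 37 °C/5% CO2; CellTiter-Glo ATP luminescence. % activity vs no-cell wells and DMSO controls (0%); concentration-effect curves classed by r2, response magnitude, activity.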

[6] = S16 Schwann cell PMP22 intronic element beta-lactamase assay (AID 624044; calls by dose curve; also: nearly all actives have a fitted effect of over 15% in size); settings: S16 rat Schwann cells, PMP22 element beta-lactamase FRET, 24 h; series mostly up to 38.3 µM
In short: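 Rat S16 Schwann cells with beta-Lac driven by a PMP22 intronic element, compound-treated 24 h at 37 °C. LiveBLAzer FRET B/G read: 460 nm normalized to potassium clavulanate vs DMSO; 535 nm FRET as viability; concentration-effect curves classified.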

[7] = biological target: Rap guanine nucleotide exchange factor 3 (Homo sapiens) (UniProt O95398); assay: Confirmatory qHTS for antagonist of cAMP-regulated guanine nucleotide exchange factor 3 (EPAC1) (AID 1645880); settings: EPAC1 Rap1B-BODIPY-GDP exchange, fluorescence; series mostly up to 115 µM; also: nearly all actives have a fitted effect of over 55% in size
In short: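 Nucleotide exchange uses 100 nM EPAC1, 250 nM RAP1B-BODIPY-GDP and 50 uM GDP, with compounds in a concentration-titration series. After 5 min at room temperature, fluorescence (480 nm ex/540 nm em) is read every 5 min for 30 min. Data are normalized to control ATA and DMSO.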

[8] = biological target: Rap guanine nucleotide exchange factor 3 (Homo sapiens) (UniProt O95398); assay: Confirmatory qHTS for agonist of cAMP-regulated guanine nucleotide exchange factor 3 (EPAC1) (AID 1645881); settings: EPAC1 Rap1B BODIPY-GDP exchange fluorescence, 100% = cAMP control response; series mostly up to 154 µM;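 also: EPAC1 catalysed release of BODIPY-GDP from Rap1B seen as fluorescence loss; nearly all actives have a fitted effect of over 75% in size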
[9] = biological target: Rap guanine nucleotide exchange factor 4 (Homo sapiens) (UniProt Q8WZA2); assay: Confirmatory qHTS for agonist of cAMP-regulated guanine nucleotide exchange factor 4 (EPAC2) (AID 1645884); settings: EPAC2 GEF activity, Rap1B-BODIPY-GDP fluorescence, percent relative to cAMP agonist control; series mostly up to 154 µM;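 also: nucleotide exchange releases bodipy-GDP from Rap1 and this lowers its fluorescence; nearly all actives have a fitted effect of over 65% in size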
[10] = biological target: Rap guanine nucleotide exchange factor 4 (Homo sapiens) (UniProt Q8WZA2); assay: Confirmatory qHTS for antagonist of cAMP-regulated guanine nucleotide exchange factor 4 (EPAC2) (AID 1645885); settings: EPAC2 Rap1B-BODIPY-GDP exchange fluorescence, biochemical; series mostly up to 114 µM; also: nearly all actives have a fitted effect of over 25% in size
[11] = biological target: Rap guanine nucleotide exchange factor 3 (Homo sapiens) (UniProt O95398); assay: Counterscreen qHTS for agonist of cAMP-regulated guanine nucleotide exchange factor 3 (EPAC1) (AID 1645889); settings: EPAC1 Rap1B-BODIPY-GDP exchange, fluorescence; series mostly up to 154 µM; also: nearly all actives have a fitted effect of over 40% in size
In short: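 Rap1B–BODIPY-GDP (250 nM) with 50 uM GDP; compounds pin-transferred to 9.74 nM–152 uM final (activator) or from 7.32 nM upwards (inhibitor). Fluorescence Ex/Em 480/540 nm read at 5 and 30 min, then after adding cAMP or buffer, at room temperature.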

[12] = biological target: Cytochrome P450 3A4 (Homo sapiens) (UniProt P08684); assay: qHTS Assay for Inhibitors and Substrates of Cytochrome P450 3A4 (AID 884); settings: recombinant CYP3A4, Luciferin-PPXE luminescence; series mostly up to 57.1 µM; also: nearly all actives have a fitted effect of over 50% in size
In short: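 20 nM human CYP3A4 with 25 uM Luciferin-PPXE (at KM) in 200 mM KPO4, preincubated 10 min with compound; NADPH regeneration started a 60 min RT reaction. Luciferin detected by luminescence, normalized to 57 uM ketoconazole as full inhibition.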

[13] = biological target: RecQ-like DNA helicase BLM (Homo sapiens) (UniProt P54132); assay: qHTS Validation Assay for Inhibitors of Bloom's syndrome helicase (BLM) (AID 2364); settings: BLM helicase DNA unwinding, fluorescence, in vitro; series mostly up to 57.1 µM
In short: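 50 nM BLM preincubated 15 min at room temperature with compound in pH 8.0 Tris buffer containing 2.5 ug/ml poly(dI-dC); started with 200 nM TAMRA/BHQ-2 forked duplex and 2 mM ATP (final). Unwinding read as TAMRA fluorescence increase, two reads 2 h apart.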

[14] = Validation screen for small molecules that induce DNA re-replication in MCF 10A normal breast cells (AID 463097); settings: MCF 10A cells, DNA re-replication phenotype imaging; series mostly up to 46.1 µM; also: nearly all actives have a fitted effect of over 60% in size
In short: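 MCF 10A cells exposed to compound 48 hr at 37 C, 5% CO2, then Hoechst-stained 40 min. Laser-scanning imaging of nuclear DNA content (405 nm ex, 500-530 nm em); re-replication scored as rise in nuclei with elevated fluorescence intensity.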

[15] = biological target: M-phase phosphoprotein 8 (Homo sapiens) (UniProt Q99549); assay: qHTS Validation Assay for Inhibitors for MPP8 Chromodomain Interactions with Methylated Histone Tails (AID 488949); settings: AlphaScreen MPP8 binding to H3K9me3 peptide; series mostly up to 114 µM; also: top concentration of the series differs between compounds; nearly all actives have a fitted effect of over 55% in size
In short: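 MPP8 (50 nM) was pre-bound to 50 nM biotinylated H3(1-18)K9me3 peptide in PBS pH 7.4 with 0.01% Tween-20. Compounds were then added for 30 min at room temperature, and complex disruption was read by AlphaScreen with streptavidin donor and nickel-chelate acceptor beads.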

Measured: Potency

Chain of Rap guanine nucleotide exchange factor 4 (Homo sapiens) (Q8WZA2 whole entry, looked up): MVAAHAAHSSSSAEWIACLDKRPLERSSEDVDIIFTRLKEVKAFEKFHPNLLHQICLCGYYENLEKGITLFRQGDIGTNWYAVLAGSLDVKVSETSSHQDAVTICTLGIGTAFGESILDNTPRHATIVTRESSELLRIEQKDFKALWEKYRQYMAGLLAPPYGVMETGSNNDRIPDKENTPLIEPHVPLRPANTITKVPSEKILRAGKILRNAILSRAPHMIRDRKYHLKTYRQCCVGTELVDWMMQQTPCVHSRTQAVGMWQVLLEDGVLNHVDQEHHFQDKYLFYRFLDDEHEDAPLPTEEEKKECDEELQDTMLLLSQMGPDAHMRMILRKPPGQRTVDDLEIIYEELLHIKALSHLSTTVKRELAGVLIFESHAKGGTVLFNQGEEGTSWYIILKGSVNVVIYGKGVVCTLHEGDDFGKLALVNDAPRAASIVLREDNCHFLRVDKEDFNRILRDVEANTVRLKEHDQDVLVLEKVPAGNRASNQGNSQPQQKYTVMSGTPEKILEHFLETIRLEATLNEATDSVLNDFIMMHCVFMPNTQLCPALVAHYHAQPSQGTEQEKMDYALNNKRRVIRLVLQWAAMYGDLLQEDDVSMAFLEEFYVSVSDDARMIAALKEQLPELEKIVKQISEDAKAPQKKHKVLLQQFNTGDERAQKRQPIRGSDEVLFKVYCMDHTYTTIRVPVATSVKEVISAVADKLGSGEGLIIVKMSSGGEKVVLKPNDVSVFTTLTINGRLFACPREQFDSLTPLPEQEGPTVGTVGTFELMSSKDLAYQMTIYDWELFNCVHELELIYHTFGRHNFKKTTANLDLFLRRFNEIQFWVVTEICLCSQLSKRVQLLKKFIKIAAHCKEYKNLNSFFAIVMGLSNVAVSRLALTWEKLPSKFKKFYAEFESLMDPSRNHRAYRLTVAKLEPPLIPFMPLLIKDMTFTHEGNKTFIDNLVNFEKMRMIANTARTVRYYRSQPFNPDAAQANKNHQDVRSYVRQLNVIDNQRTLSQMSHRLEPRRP
Chain of Rap guanine nucleotide exchange factor 3 (Homo sapiens) (O95398 whole entry, looked up): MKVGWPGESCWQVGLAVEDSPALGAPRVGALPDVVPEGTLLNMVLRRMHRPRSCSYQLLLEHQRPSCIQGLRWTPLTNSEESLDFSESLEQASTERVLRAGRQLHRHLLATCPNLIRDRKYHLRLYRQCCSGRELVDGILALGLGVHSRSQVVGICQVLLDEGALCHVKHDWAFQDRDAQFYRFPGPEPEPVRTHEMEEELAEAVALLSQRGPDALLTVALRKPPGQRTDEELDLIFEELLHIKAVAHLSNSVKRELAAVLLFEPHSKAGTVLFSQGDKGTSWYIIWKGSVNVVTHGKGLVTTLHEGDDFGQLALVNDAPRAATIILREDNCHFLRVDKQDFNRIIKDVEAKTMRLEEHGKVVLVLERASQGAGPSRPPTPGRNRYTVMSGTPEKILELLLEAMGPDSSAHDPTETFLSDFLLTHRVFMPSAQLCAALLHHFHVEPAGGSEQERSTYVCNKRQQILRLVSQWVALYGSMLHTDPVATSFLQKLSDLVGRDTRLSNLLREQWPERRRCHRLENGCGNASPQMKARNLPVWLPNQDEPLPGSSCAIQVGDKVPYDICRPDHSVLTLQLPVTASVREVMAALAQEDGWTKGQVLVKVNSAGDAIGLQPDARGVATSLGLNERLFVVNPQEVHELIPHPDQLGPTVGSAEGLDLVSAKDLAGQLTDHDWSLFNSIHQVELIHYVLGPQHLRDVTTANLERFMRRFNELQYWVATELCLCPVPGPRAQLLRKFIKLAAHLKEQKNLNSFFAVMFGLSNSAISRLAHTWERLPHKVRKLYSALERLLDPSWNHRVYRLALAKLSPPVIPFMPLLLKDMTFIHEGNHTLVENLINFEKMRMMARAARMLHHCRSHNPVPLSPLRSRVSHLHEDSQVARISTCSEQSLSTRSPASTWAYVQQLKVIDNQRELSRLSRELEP
Chain of Cytochrome P450 3A4 (Homo sapiens) (P08684 whole entry, looked up): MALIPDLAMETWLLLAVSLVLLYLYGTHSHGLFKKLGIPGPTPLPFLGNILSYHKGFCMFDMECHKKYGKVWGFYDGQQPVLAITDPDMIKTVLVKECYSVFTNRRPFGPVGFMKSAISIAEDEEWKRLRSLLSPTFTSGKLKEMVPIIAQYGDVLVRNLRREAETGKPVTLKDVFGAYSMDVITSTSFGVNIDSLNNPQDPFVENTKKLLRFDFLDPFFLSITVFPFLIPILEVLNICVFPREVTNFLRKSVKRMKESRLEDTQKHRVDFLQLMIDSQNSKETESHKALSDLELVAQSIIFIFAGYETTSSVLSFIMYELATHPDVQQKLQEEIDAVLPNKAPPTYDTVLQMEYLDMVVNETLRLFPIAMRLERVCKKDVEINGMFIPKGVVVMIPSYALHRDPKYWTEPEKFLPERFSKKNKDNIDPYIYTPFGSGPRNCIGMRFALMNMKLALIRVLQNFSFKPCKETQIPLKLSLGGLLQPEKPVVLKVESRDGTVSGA
Chain of M-phase phosphoprotein 8 (Homo sapiens) (Q99549 whole entry, looked up): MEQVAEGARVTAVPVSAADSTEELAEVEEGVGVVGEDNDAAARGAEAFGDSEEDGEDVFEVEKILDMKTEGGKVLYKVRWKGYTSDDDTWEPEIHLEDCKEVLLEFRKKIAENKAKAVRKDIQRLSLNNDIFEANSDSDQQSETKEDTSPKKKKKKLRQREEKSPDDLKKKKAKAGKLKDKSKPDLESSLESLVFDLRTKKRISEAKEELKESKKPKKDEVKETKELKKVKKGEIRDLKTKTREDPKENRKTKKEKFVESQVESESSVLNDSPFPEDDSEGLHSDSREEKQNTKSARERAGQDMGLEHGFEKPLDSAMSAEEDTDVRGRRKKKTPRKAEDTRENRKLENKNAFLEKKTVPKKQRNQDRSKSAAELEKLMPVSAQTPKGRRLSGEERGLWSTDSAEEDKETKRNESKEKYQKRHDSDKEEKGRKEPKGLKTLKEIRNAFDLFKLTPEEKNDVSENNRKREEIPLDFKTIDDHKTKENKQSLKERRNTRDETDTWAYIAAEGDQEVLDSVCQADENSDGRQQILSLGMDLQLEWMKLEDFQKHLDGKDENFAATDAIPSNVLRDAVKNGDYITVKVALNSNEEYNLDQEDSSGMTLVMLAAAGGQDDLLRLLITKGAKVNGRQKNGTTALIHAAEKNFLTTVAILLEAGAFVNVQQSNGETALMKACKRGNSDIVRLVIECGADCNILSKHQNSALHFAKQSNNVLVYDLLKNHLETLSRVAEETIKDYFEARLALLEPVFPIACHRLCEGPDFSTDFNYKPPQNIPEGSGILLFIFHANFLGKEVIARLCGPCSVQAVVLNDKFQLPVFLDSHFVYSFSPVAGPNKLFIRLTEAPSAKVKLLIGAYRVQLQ
Chain of Nuclear receptor subfamily 1 group I member 2 (Homo sapiens) (O75469 whole entry, looked up): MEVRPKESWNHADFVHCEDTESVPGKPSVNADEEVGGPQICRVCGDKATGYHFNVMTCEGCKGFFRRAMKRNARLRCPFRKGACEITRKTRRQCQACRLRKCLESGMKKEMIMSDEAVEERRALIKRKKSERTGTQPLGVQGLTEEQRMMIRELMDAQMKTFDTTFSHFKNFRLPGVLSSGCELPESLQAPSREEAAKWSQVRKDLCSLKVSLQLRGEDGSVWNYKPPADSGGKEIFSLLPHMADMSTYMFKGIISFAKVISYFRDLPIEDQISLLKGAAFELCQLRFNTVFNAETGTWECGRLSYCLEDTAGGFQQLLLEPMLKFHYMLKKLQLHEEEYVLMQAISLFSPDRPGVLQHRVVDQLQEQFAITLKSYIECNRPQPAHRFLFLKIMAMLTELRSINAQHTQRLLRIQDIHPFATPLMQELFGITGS
Chain of Cytochrome P450 1A2 (Homo sapiens) (P05177 whole entry, looked up): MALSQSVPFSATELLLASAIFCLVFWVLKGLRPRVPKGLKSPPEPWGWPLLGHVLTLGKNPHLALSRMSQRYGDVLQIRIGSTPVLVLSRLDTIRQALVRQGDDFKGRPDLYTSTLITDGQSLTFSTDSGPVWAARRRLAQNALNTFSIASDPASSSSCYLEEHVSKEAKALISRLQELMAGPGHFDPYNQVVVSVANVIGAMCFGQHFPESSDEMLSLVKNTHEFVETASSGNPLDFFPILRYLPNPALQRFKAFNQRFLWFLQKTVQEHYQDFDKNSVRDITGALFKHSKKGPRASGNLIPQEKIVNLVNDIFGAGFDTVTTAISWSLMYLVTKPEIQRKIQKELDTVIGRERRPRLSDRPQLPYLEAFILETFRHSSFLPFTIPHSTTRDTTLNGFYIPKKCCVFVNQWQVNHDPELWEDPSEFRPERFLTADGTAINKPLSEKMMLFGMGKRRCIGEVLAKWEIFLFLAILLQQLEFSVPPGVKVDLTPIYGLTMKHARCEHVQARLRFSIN

C[C@H]1[C@H](C)CC[C@]2(C(=O)O)CC[C@]3(C)C(=CC[C@@H]4[C@@]5(C)CC[C@H](O)C(C)(C)[C@@H]5CC[C@]43C)[C@H]12
inactive: [2] | [3] | [4]
active: [1] 3.55 µM

CC(/C=C1\SC(=S)N(CC(=O)O)C1=O)=C\c1ccccc1
inactive: [5] | [6] | [7] | [8] | [9] | [10] | [11]

COC1=C(OC)C(=O)C(C/C=C(\C)CC/C=C(\C)CC/C=C(\C)CC/C=C(/C)CC/C=C(\C)CC/C=C(\C)CC/C=C(\C)CC/C=C(\C)CC/C=C(\C)CCC=C(C)C)=C(C)C1=O
inactive: [12]

C[C@H]1CC2[C@@H]3CCC4=CC(=O)C=C[C@]4(C)[C@@]3(F)[C@@H](O)C[C@]2(C)[C@@]1(O)C(=O)CO (stereo not given in full)
inactive: [13] | [14] | [15]
